Source: PubChem BioAssay (NMMLSC)
GRK2 aptamer HTS: compounds blocking aptamer binding on GRK2 – biochemical, human GRK2, bead flow cytometry, HTS, primary screen; Beta-adrenergic receptor kinase 1 (Homo sapiens), P25098; 330,000 tested, 0.59% active; inhibition of aptamer binding, % at 10 µM; FAM-aptamer displacement from GRK2;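 active means inhibition of aptamer binding above 40%, roughly 3 SD of noise, on plates passing a quality check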;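 further: median bead fluorescence of bound FAM aptamer so fluorescent compounds give negative values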
MEKK3 PB1 HTS: modulators of MEKK3-MEK5 PB1 binding, primary screen, biochemical, wildtype MEKK3, multiplex bead flow cytometry, Alexa488-MEK5; bead-based flow cytometry, Alexa488-MEK5 binding to MEKK3; actives lie on both sides; 0 = blocked by unlabeled MEK5, 100 = vehicle; 290,000 tested, 1.4% active; binding response (% of control), % at 10 µM; Mitogen-activated protein kinase kinase kinase 3 (Homo sapiens), Q99759;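 active means binding response more than 3 SD above or below the average of its plate-row segment, actives on both sides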;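 further: Alexa488 bead fluorescence after subtracting the streptavidin-only scavenger bead signal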
Target sequence (Q99759 whole entry, looked up): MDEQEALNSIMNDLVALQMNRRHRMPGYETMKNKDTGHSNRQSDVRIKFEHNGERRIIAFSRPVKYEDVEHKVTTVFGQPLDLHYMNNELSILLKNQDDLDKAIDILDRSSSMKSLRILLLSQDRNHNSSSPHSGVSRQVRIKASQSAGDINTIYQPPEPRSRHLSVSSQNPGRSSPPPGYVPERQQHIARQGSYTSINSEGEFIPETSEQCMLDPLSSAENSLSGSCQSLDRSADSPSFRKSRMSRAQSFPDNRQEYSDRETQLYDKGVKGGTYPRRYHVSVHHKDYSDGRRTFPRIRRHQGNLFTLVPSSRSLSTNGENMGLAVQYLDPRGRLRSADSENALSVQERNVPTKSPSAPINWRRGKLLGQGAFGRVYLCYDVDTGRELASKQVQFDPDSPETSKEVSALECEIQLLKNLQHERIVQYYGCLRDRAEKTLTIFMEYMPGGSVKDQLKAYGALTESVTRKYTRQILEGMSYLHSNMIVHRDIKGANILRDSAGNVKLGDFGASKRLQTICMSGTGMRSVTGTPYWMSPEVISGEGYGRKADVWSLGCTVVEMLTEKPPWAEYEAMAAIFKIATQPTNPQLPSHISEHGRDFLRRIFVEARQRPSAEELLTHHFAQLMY
MEKK2mut PB1 HTS: MEK5 binding signal on mutant MEKK2 PB1, primary screen, biochemical, multiplex bead flow cytometry, Alexa488-MEK5; AID 1530, 2009; Alexa488-MEK5 binding to MEKK2 mutant; 290,000 tested, 0.35% active; percent response, % at 10 µM; in the data active means percent response above about 24%, passing the limit was not always enough
MEKK2wt PB1 HTS: modulators of MEK5 binding to wildtype MEKK2, primary screen, biochemical, multiplex bead flow cytometry, Alexa488-MEK5; Alexa488-MEK5 binding to MEKK2 WT; actives lie on both sides; binding response (% of control), % at 10 µM; 290,000 tested, 1.1% active; in the data active means binding response below about 67% or above about 130%
MEKK2wt confirm: modulators of MEK5 binding to wildtype MEKK2, confirmation, biochemical, single concentration, multiplex bead flow cytometry; shares compounds with MEKK3 PB1 HTS; Alexa488-MEK5 binding to MEKK2 WT; actives lie on both sides; binding response (% of control), % at 10 µM; 5,900 tested, 2.4% active; in the data active means binding response below about 16% or above about 210%; inactive means in between
MEKK2mut-MEK5: mutant MEKK2 PB1-MEK5 binding signal retest – biochemical, single concentration, multiplex bead flow cytometry, confirmation; shares compounds with MEKK3 PB1 HTS; Alexa488-MEK5 binding to MEKK2 mutant; percent response, % at 10 µM; 5,900 tested, 2% active; AID 1893, 2009; in the data active means percent response mostly above about 71%, no sharp cut-off; inactive means mostly below about 38%;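 further: higher means compound restores mutant binding toward wildtype level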
MEKK3-MEK5 inh: MEKK3 wild-type PB1 binding to MEK5, inhibitors, confirmation, biochemical, bead multiplex flow cytometry, single concentration, wildtype. shares compounds with MEKK3 PB1 HTS. Alexa488-MEK5 binding to MEKK3; hits give low values. binding response (% of control), % at 10 µM. 5,900 tested, 1.8% active. AID 1894, 2009;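 active means binding response below 72% of control, or above a set upper limit, though filed actives all read lower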;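 further: 100% = DMSO only wells and 0% = binding blocked by excess unlabeled MEK5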
Starred values were filed as active, the others as inactive; / = no result given; [ ] = remark or other dose. In the library only some 2.5% were active in any assay of this set; here they are far more common.

SMILES	GRK2 aptamer HTS	MEKK3 PB1 HTS	MEKK2mut PB1 HTS	MEKK2wt PB1 HTS	MEKK2wt confirm	MEKK2mut-MEK5	MEKK3-MEK5 inh
Cn1cc(C(=O)c2cccc(Cl)c2)cc1/C=N\O	2	42*[inhibitor]	-12	59	99	4	98
CCOC(=O)c1ccc(S(=O)(=O)NNC(=O)c2cccc(N(C)C)c2)cc1	1	3.0*[inhibitor]	4	3.0*[inhibitor]	98	-3	100
O=S(=O)(/N=C(/Nc1cccc2ccccc12)c1ccccc1)c1cccs1	0	100	7	97	/	/	/
COc1ccc(CCC(=O)Nc2cccc(Cl)c2)cc1	0	130*	0	107	122	10	105
COc1ccc(CCNCC2C(Oc3ccc(Cl)cc3)C(=O)N2c2ccccc2C)cc1OC (stereo not drawn)	1	106	32	155*	126	12	102
CN(C)CCCn1c(N)c(C#N)c2nc3ccccc3nc21	1	99	-9	100	/	/	/
O=c1o[nH]c(-c2ccccc2)c1C1=NCCCCC1	0	73*[inhibitor]	-3	96	101	-2	102
CC(O)[C@@H](NC(=O)C1CCC(CNC(=O)[C@H](Cc2ccccc2)NC(=O)OC(C)(C)C)CC1)C(=O)O (stereo partly drawn)	1	103	4	109	/	/	/
c1ccc(CN2CCC(Nc3ncnc4sccc34)CC2)cc1	0	105	51*	129	125	12	103
CCNC(=S)NC1CC2CCCC(C1)N2Cc1ccco1 (stereo not drawn)	1	81*[inhibitor]	-6	91	117	11	106
CC12CC3CC(C)(C1)CC(Nc1nc(N4CCOCC4)nc4ccccc14)(C3)C2	1	114	32	151*	144	18	108
Clc1ccc(OCCCN2CCc3ccccc3C2)c(Br)c1	0	105	20	134*	102	-1	101
CCCCCCCCCCCCCCCC(O)C(N)CO (stereo not drawn)	0	102	38*	220*	161	36	107
O=C(Cn1cnc([N+](=O)[O-])n1)N/N=C/c1cc(Cl)ccc1O	0	135*	17	121	110	6	106
COc1ccc(-n2nnc3c(=O)n(Cc4cccc(C)c4)cnc32)cc1	1	100	5	99	/	/	/
Cc1csc(CNc2ncnc3ccc(-c4cccnc4)cc23)c1	3	/	/	/	/	/	/
COC(=O)C1=C(C(=O)OC)[C@@H]2N(Cc3ccccc3)c3ccccc3[C@@]23C[C@@H](C(=O)OC)N=C3N1	0	124	3	141*	103	-3	99
Cn1cc(C(=O)c2cccc(Cl)c2)cc1C#N	0	109	2	105	/	/	/
CC1CCN(Cc2c(C(=O)N/N=C/c3ccc(OC(C)C)cc3)nnn2-c2nonc2N)CC1	1	100	-9	91	/	/	/
O=C1C=C(NCc2ccc(Cl)cc2)CC(c2ccco2)C1 (stereo not drawn)	0	127*	8	116	95	-3	96
O=C(/C=C/Nc1ccc(F)cc1)c1ccc(Br)cc1	4	97	-1	98	/	/	/
Oc1ccc(Nc2nc(N3CCCC3)c3ccccc3n2)cc1	0	107	21	153*	197	93*	109
OC(c1cc(-c2ccc(C(F)(F)F)cc2)nc(C(F)(F)F)c1)C1CCCCN1 (stereo not drawn)	0	111	57*	165*	153	32	103
CN(C)S(=O)(=O)N(CCN1CCOCC1)Cc1ccccc1F	0	105	24*	112	99	0	97
CCOC(=O)CCCNC(=O)COC(=O)c1cc2ccccc2cc1O	0	105	8	108	/	/	/
SMILES	GRK2 aptamer HTS	MEKK3 PB1 HTS	MEKK2mut PB1 HTS	MEKK2wt PB1 HTS	MEKK2wt confirm	MEKK2mut-MEK5	MEKK3-MEK5 inh
COc1cc2c(cc1OC)C(c1ccc(-c3ccc(Cl)c(Cl)c3)o1)=NCC2	4	105	28	149*	152	49	113
COc1ccc(OC)c(NC(=O)c2oc3c(c2C)C(O)CC(C)(C)C3)c1 (stereo not drawn)	3	97	-1	96	/	/	/
CCN(CC)S(=O)(=O)c1ccc(C(=O)NNc2nc(-c3ccccc3)c3cc(Br)ccc3n2)cc1	0	103	3	118	/	/	/
N#CN=C(c1ccccc1)c1ccccc1	0	96	1	97	/	/	/
CCC(=O)N1CCc2cc(S(=O)(=O)NCCN3CCC(C)CC3)ccc21	0	105	8	105	/	/	/
Cc1cc(-c2ccccc2)nc(=O)[nH]1	1	130*	3	117	102	7	106
CCC(C)NC(=O)C(=O)NCc1ccncc1 (stereo not drawn)	1	81*[inhibitor]	-6	86	82	-15	93
CCOC(=O)C1=C(O)/C(=C/c2ccc(OCC(=O)O)c(OCC)c2)SC1=Nc1ccc(OC)cc1	0	103	-1	101	/	/	/
CCOC(=O)c1cc(-c2ccccc2)sc1NC(=O)CCN1C(=O)c2ccccc2C1=O	0	97	1	32*[inhibitor]	99	-6	98
Cc1occc1-c1nnc(SCC(=O)c2c[nH]c3ccccc23)n1C	2	106	2	102	/	/	/
O=C(CS(=O)(=O)Cc1ccccc1)Nc1ccc2c(c1)OCO2	0	99	-13	85	/	/	/
O=C(CSc1nc2c(sc3ccccc32)c(=O)n1CCCN1CCCC1)NCC1CCCO1 (stereo not drawn)	0	101	5	103	/	/	/
CN(C)CCOc1ccc(/C(=C(/CCCl)c2ccccc2)c2ccccc2)cc1	0	110	22	176*	100	-8	100
CN(C)CCCN(C(=O)COc1ccccc1)c1nc2ccc(F)cc2s1	0	104	9	123	/	/	/
O=C1C2C3C=CC(C3)C2C(=O)N1CCCCCCN1C(=O)C2C3C=CC(C3)C2C1=O (stereo not drawn)	0	90	-17	84	/	/	/
